# Test results as given in paper PMC3218832.
# Assays:
# Assay in all cases: protein binding microarray; high values mean tight binding
# Settings in all cases: dsDNA, one strand shown
# RELARELA (p65 homodimer) = RELARELA (p65 homodimer) (Homo sapiens, UniProt Q04206 1-307)
# p50p50 homodimer = p50p50 homodimer (Homo sapiens, UniProt P19838 7-356)
# p52p52 homodimer = target: T1, p52p52 homodimer (Homo sapiens, UniProt Q00653 4-332)
# T1 sequence: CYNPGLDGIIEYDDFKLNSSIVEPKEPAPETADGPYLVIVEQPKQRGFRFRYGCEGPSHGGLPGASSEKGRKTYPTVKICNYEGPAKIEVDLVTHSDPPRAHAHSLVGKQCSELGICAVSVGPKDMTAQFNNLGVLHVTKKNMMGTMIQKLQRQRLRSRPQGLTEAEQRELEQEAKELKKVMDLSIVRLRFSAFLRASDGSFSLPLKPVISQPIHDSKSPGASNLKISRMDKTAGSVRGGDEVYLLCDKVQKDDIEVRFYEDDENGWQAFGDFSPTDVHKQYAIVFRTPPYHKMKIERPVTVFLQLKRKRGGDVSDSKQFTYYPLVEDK
# [1] = target: RELA (p65) subunit of heterodimer;p50 subunit (Homo sapiens;Homo sapiens, UniProt Q04206;P19838 1-307;7-356)
# Sequence of RELA (p65) subunit of heterodimer;p50 subunit (Q04206 1-307, chain 1 of 2): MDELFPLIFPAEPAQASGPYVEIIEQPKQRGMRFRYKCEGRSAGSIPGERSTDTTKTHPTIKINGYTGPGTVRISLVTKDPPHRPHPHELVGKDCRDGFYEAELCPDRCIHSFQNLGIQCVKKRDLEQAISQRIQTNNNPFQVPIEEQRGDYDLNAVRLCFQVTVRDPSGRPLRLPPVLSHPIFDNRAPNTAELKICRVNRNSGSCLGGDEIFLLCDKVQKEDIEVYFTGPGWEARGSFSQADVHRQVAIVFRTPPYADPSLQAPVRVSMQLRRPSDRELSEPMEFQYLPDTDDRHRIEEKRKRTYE
# Sequence of RELA (p65) subunit of heterodimer;p50 subunit (P19838 7-356, chain 2 of 2): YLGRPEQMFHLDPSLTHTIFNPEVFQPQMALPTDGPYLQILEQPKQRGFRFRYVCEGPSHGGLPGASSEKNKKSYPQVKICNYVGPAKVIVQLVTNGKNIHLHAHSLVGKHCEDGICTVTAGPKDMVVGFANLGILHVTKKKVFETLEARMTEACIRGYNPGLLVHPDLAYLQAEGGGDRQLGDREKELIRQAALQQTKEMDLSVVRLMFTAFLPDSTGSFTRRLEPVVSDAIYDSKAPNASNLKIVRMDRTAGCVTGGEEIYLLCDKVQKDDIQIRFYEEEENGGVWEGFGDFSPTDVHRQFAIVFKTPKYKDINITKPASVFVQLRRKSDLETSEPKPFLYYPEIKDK
# [2] = target: RELA (p65) subunit of heterodimer;p52 subunit (Homo sapiens;Homo sapiens, UniProt Q04206;Q00653 1-307;4-332)
# RELB subunit;p50 subunit = RELB subunit;p50 subunit (Homo sapiens;Homo sapiens, UniProt Q01201;P19838 120-401;7-356)
# RELB subunit;p52 subunit = target: T2, RELB subunit;p52 subunit (Homo sapiens;Homo sapiens, UniProt Q01201;Q00653 120-401;4-332)
# T2 sequence 1: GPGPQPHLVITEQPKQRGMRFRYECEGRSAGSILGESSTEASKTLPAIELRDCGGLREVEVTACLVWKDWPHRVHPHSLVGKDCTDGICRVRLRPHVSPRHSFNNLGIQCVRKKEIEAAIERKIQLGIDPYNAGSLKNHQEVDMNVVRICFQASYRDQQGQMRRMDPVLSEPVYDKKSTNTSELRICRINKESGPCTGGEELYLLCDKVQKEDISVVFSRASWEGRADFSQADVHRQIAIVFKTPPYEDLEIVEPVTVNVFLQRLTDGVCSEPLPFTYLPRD
# T2 sequence 2: T1 sequence
# [3] = target: C-Rel subunit;p50 subunit (Homo sapiens;Homo sapiens, UniProt Q04864;P19838 1-285;7-356)
# [4] = target: T3, C-Rel subunit;p52 subunit (Homo sapiens;Homo sapiens, UniProt Q04864;Q00653 1-285;4-332)
# T3 sequence 1: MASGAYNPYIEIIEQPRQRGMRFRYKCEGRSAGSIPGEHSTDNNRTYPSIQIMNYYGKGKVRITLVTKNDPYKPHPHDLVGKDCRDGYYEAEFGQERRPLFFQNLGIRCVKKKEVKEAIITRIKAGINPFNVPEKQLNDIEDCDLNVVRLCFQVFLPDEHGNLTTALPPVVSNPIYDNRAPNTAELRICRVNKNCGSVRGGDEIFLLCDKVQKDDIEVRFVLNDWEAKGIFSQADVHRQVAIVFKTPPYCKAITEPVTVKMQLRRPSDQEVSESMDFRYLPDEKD
# T3 sequence 2: T1 sequence
# Sequence of p50p50 homodimer (P19838 7-356): as the sequence (P19838 7-356, chain 2 of 2) above
# Sequence of RELARELA (p65 homodimer) (Q04206 1-307): as the sequence (Q04206 1-307, chain 1 of 2) above
sequence,measurement,setting,value
GAAATCCTCCT,binding signal,RELARELA (p65 homodimer),-0.0844 z-score
same,binding signal,p50p50 homodimer,-0.961 z-score
same,binding signal,p52p52 homodimer,-0.613 z-score
same,binding signal,[1],-0.658 z-score
same,binding signal,[2],-0.961 z-score
same,binding signal,RELB subunit;p50 subunit,-0.979 z-score
same,binding signal,RELB subunit;p52 subunit,-0.866 z-score
same,binding signal,[3],-0.982 z-score
same,binding signal,[4],-0.715 z-score
AGGAAAGTCCC,binding signal,RELARELA (p65 homodimer),2.97 z-score
same,binding signal,p50p50 homodimer,0.984 z-score
same,binding signal,p52p52 homodimer,2.54 z-score
same,binding signal,[1],2.16 z-score
same,binding signal,[2],1.77 z-score
same,binding signal,RELB subunit;p50 subunit,1.45 z-score
same,binding signal,RELB subunit;p52 subunit,1.93 z-score
same,binding signal,[3],2.17 z-score
same,binding signal,[4],2.89 z-score
CAGGACTTCCT,binding signal,RELARELA (p65 homodimer),-0.0226 z-score
same,binding signal,p50p50 homodimer,-0.664 z-score
same,binding signal,p52p52 homodimer,-0.608 z-score
same,binding signal,[1],-0.403 z-score
same,binding signal,[2],-0.542 z-score
same,binding signal,RELB subunit;p50 subunit,-0.897 z-score
same,binding signal,RELB subunit;p52 subunit,-0.842 z-score
same,binding signal,[3],-0.448 z-score
same,binding signal,[4],-0.475 z-score
CAGGGAGTCCT,binding signal,RELARELA (p65 homodimer),0.0727 z-score
same,binding signal,p50p50 homodimer,0.0337 z-score
same,binding signal,p52p52 homodimer,-0.143 z-score
same,binding signal,[1],-0.336 z-score
same,binding signal,[2],-0.215 z-score
same,binding signal,RELB subunit;p50 subunit,-0.201 z-score
same,binding signal,RELB subunit;p52 subunit,-0.323 z-score
same,binding signal,[3],-0.383 z-score
same,binding signal,[4],-0.23 z-score
AAGAGCTTCCC,binding signal,RELARELA (p65 homodimer),0.146 z-score
same,binding signal,p50p50 homodimer,-0.795 z-score
same,binding signal,p52p52 homodimer,-0.487 z-score
same,binding signal,[1],-0.305 z-score
same,binding signal,[2],-0.49 z-score
same,binding signal,RELB subunit;p50 subunit,-0.563 z-score
same,binding signal,RELB subunit;p52 subunit,-0.671 z-score
same,binding signal,[3],-0.423 z-score
same,binding signal,[4],-0.463 z-score
GGAGGTATCCC,binding signal,RELARELA (p65 homodimer),-0.331 z-score
same,binding signal,p50p50 homodimer,-1.01 z-score
same,binding signal,p52p52 homodimer,-0.304 z-score
same,binding signal,[1],-0.519 z-score
same,binding signal,[2],-0.401 z-score
same,binding signal,RELB subunit;p50 subunit,-0.488 z-score
same,binding signal,RELB subunit;p52 subunit,-0.395 z-score
same,binding signal,[3],-0.57 z-score
same,binding signal,[4],-0.276 z-score
GAGGGTGTCCC,binding signal,RELARELA (p65 homodimer),0.223 z-score
same,binding signal,p50p50 homodimer,0.0932 z-score
same,binding signal,p52p52 homodimer,0.206 z-score
same,binding signal,[1],0.366 z-score
same,binding signal,[2],0.191 z-score
same,binding signal,RELB subunit;p50 subunit,0.314 z-score
same,binding signal,RELB subunit;p52 subunit,0.399 z-score
same,binding signal,[3],0.469 z-score
same,binding signal,[4],0.107 z-score
GAAGTCTTCCC,binding signal,RELARELA (p65 homodimer),0.246 z-score
same,binding signal,p50p50 homodimer,-0.511 z-score
same,binding signal,p52p52 homodimer,-0.37 z-score
same,binding signal,[1],-0.272 z-score
same,binding signal,[2],-0.339 z-score
same,binding signal,RELB subunit;p50 subunit,-0.349 z-score
same,binding signal,RELB subunit;p52 subunit,-0.537 z-score
same,binding signal,[3],0.175 z-score
same,binding signal,[4],-0.174 z-score
CAATATACCCC,binding signal,RELARELA (p65 homodimer),-0.012 z-score
same,binding signal,p50p50 homodimer,0.317 z-score
same,binding signal,p52p52 homodimer,0.195 z-score
same,binding signal,[1],0.199 z-score
same,binding signal,[2],0.442 z-score
same,binding signal,RELB subunit;p50 subunit,0.428 z-score
same,binding signal,RELB subunit;p52 subunit,0.992 z-score
same,binding signal,[3],0.384 z-score
same,binding signal,[4],0.51 z-score
AAGGAACCCCT,binding signal,RELARELA (p65 homodimer),-0.469 z-score
same,binding signal,p50p50 homodimer,0.961 z-score
same,binding signal,p52p52 homodimer,0.532 z-score
same,binding signal,[1],0.281 z-score
same,binding signal,[2],0.861 z-score
same,binding signal,RELB subunit;p50 subunit,0.479 z-score
same,binding signal,RELB subunit;p52 subunit,0.874 z-score
same,binding signal,[3],0.215 z-score
same,binding signal,[4],0.603 z-score
AGGATAATCCC,binding signal,RELARELA (p65 homodimer),1.11 z-score
same,binding signal,p50p50 homodimer,-0.039 z-score
same,binding signal,p52p52 homodimer,0.47 z-score
same,binding signal,[1],0.562 z-score
same,binding signal,[2],0.416 z-score
same,binding signal,RELB subunit;p50 subunit,-0.113 z-score
same,binding signal,RELB subunit;p52 subunit,0.0769 z-score
same,binding signal,[3],0.307 z-score
same,binding signal,[4],0.396 z-score
CAGGGGTTCCT,binding signal,RELARELA (p65 homodimer),-0.143 z-score
same,binding signal,p50p50 homodimer,0.529 z-score
same,binding signal,p52p52 homodimer,0.77 z-score
same,binding signal,[1],-0.0941 z-score
same,binding signal,[2],0.55 z-score
same,binding signal,RELB subunit;p50 subunit,-0.0145 z-score
same,binding signal,RELB subunit;p52 subunit,0.388 z-score
same,binding signal,[3],-0.324 z-score
same,binding signal,[4],0.485 z-score
GAAAACCCCCT,binding signal,RELARELA (p65 homodimer),1.83 z-score
same,binding signal,p50p50 homodimer,1.6 z-score
same,binding signal,p52p52 homodimer,2.75 z-score
same,binding signal,[1],2.46 z-score
same,binding signal,[2],2.59 z-score
same,binding signal,RELB subunit;p50 subunit,3.02 z-score
same,binding signal,RELB subunit;p52 subunit,2.62 z-score
same,binding signal,[3],1.99 z-score
same,binding signal,[4],2.86 z-score
AAAGAATTCCC,binding signal,RELARELA (p65 homodimer),2.27 z-score
same,binding signal,p50p50 homodimer,1.08 z-score
same,binding signal,p52p52 homodimer,1.36 z-score
same,binding signal,[1],1.57 z-score
same,binding signal,[2],1.25 z-score
same,binding signal,RELB subunit;p50 subunit,1.07 z-score
same,binding signal,RELB subunit;p52 subunit,0.975 z-score
same,binding signal,[3],1.54 z-score
same,binding signal,[4],1.12 z-score
GGAGGACCCCT,binding signal,RELARELA (p65 homodimer),-0.648 z-score
same,binding signal,p50p50 homodimer,-0.192 z-score
same,binding signal,p52p52 homodimer,-0.0995 z-score
same,binding signal,[1],0.108 z-score
same,binding signal,[2],0.173 z-score
same,binding signal,RELB subunit;p50 subunit,-0.321 z-score
same,binding signal,RELB subunit;p52 subunit,-0.0771 z-score
same,binding signal,[3],0 z-score
same,binding signal,[4],0.275 z-score
CAAGGAGCCCC,binding signal,RELARELA (p65 homodimer),-0.885 z-score
same,binding signal,p50p50 homodimer,0.241 z-score
same,binding signal,p52p52 homodimer,-0.0311 z-score
same,binding signal,[1],-0.1 z-score
same,binding signal,[2],-0.176 z-score
same,binding signal,RELB subunit;p50 subunit,0.0779 z-score
same,binding signal,RELB subunit;p52 subunit,0.0984 z-score
same,binding signal,[3],0.121 z-score
same,binding signal,[4],-0.176 z-score
